In PubChem BioAssay AID1159580 (chemical genetic matrix, 2015):
Among all 5,500 compounds or so, about 2,000 (36%) were called active. Roughly 18% stayed inconclusive and do not appear here. No stated cut-off is given here; in the data, active means normalized growth mostly below about 0.91 (no sharp cut-off); inconclusive means no clear call, values can overlap the other calls; inactive means mostly above about 0.92. The list shows a part of the results.

Experiment: chemical genetic growth profiling, strain panel (AID 1159580);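 further: tested at 20 µM; growth read once vehicle control cultures reached saturation at 30 °C; 1 = growth at the plate median or of vehicle wells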
Conditions: S. cerevisiae deletion strains, growth OD
[1] = locus YAR019C, strain CDC15, stronger effect = lower value
[2] = locus YBL105C, strain PKC1, stronger effect = lower value
[3] = locus YBR135W, strain CKS1, stronger effect = lower value
[4] = locus YBR136W, strain MEC1, stronger effect = lower value
[5] = locus YBR160W, strain CDC28, stronger effect = lower value
[6] = locus YDL017W, strain CDC7, stronger effect = lower value
[7] = locus YDL028C, strain MPS1, stronger effect = lower value
[8] = locus YDL101C, strain DUN1, stronger effect = lower value
[9] = locus YDL108W, strain KIN28, stronger effect = lower value
[10] = locus YDL132W, strain cdc53, stronger effect = lower value
[11] = locus YDL214C, strain PRR2, stronger effect = lower value
[12] = locus YDR052C, strain DBF4, stronger effect = lower value
[13] = locus YDR054C, strain cdc34, stronger effect = lower value
[14] = locus YDR226W, strain ADK1, stronger effect = lower value
[15] = locus YDR477W, strain SNF1, stronger effect = lower value
[16] = locus YER123W, strain YCK3, stronger effect = lower value
[17] = locus YER133W, strain GLC7, stronger effect = lower value
[18] = locus YFL009W, strain cdc4, stronger effect = lower value
[19] = locus YFL029C, strain CAK1, stronger effect = lower value
[20] = locus YFR003C, strain YPI1, stronger effect = lower value
[21] = locus YFR019W, strain FAB1, stronger effect = lower value
[22] = locus YFR028C, strain CDC14, stronger effect = lower value
[23] = locus YGR040W, strain KSS1, stronger effect = lower value
[24] = locus YGR052W, strain FMP48, stronger effect = lower value
[25] = locus YGR092W, strain DBF2, stronger effect = lower value
[26] = locus YHR030C, strain SLT2, stronger effect = lower value
[27] = locus YHR079C, strain IRE1, stronger effect = lower value
[28] = locus YHR082C, strain KSP1, stronger effect = lower value
[29] = locus YHR205W, strain SCH9, stronger effect = lower value
[30] = locus YIL147C, strain SLN1, stronger effect = lower value
[31] = locus YJL095W, strain BCK1, stronger effect = lower value
[32] = locus YJL128C, strain PBS2, stronger effect = lower value
[33] = locus YJL157C, strain FAR1, stronger effect = lower value
[34] = locus YJR016C, strain ILV3, stronger effect = lower value
[35] = locus YJR066W, strain TOR1 (second series), stronger effect = lower value
[36] = locus YJR066W, strain TOR1, stronger effect = lower value
[37] = locus YKL048C, strain ELM1, stronger effect = lower value
[38] = locus YKL067W, strain YNK1, stronger effect = lower value
[39] = locus YKL101W, strain HSL1, stronger effect = lower value
[40] = locus YKL193C, strain SDS22, stronger effect = lower value
[41] = locus YKL203C, strain TOR2, stronger effect = lower value
[42] = locus YLR113W, strain HOG1, stronger effect = lower value
[43] = locus YLR133W, strain CKI1, stronger effect = lower value
[44] = locus YLR403W, strain SFP1, stronger effect = lower value
[45] = locus YML070W, strain DAK1, stronger effect = lower value
[46] = locus YMR001C, strain CDC5, stronger effect = lower value
[47] = locus YMR205C, strain PFK2 (second series), stronger effect = lower value
[48] = locus YMR277W, strain FCP1, stronger effect = lower value
[49] = locus YNL006W, strain LST8, stronger effect = lower value
[50] = locus YNL020C, strain ARK1, stronger effect = lower value
[51] = locus YNL161W, strain CBK1, stronger effect = lower value
[52] = locus YNL183C, strain NPR1, stronger effect = lower value
[53] = locus YNL207W, strain RIO2, stronger effect = lower value
[54] = locus YNL222W, strain SSU72, stronger effect = lower value
[55] = locus YNL307C, strain MCK1 (second series), stronger effect = lower value
[56] = locus YOL078W, strain AVO1, stronger effect = lower value
[57] = locus YOL136C, strain PFK27, stronger effect = lower value
[58] = locus YOR061W, strain CKA2, stronger effect = lower value
[59] = locus YOR119C, strain RIO1, stronger effect = lower value
[60] = locus YOR231W, strain MKK1, stronger effect = lower value
[61] = locus YOR329C, strain SCD5, stronger effect = lower value
[62] = locus YPL031C, strain PHO85, stronger effect = lower value
[63] = locus YPL153C, strain RAD53, stronger effect = lower value
[64] = locus YPL204W, strain HRR25, stronger effect = lower value
[65] = locus YPL209C, strain IPL1, stronger effect = lower value
[66] = locus YPL256C, strain CLN2, stronger effect = lower value
[67] = locus YPR025C, strain CCL1, stronger effect = lower value
[68] = locus YPR106W, strain ISR1, stronger effect = lower value
[69] = locus YPR111W, strain DBF20, stronger effect = lower value
[70] = strain NNK1, stronger effect = lower value
[71] = strain TSCII, stronger effect = lower value

Measured: normalized growth

CCCCN(C)C(=O)c1cc([N+](=O)[O-])cc2c1-c1ccc([N+](=O)[O-])cc1C2=C(C#N)C#N
inactive: [1] 0.984 | [2] 0.988 | [3] 0.985 | [4] 0.977 | [5] 0.979 | [6] 0.985 | [7] 0.976 | [8] 0.98 | [9] 0.974 | [10] 0.969 | [11] 0.983 | [12] 0.975 | [13] 0.98 | [14] 0.994 | [15] 0.972 | [16] 0.942 | [17] 0.984 | [18] 0.983 | [19] 0.98 | [20] 0.984 | [21] 0.961 | [22] 0.98 | [23] 0.978 | [24] 0.953 | [25] 0.944 | [26] 0.968 | [27] 0.957 | [28] 1.04 | [29] 0.976 | [30] 0.982 | [31] 0.868 | [32] 0.959 | [33] 0.988 | [34] 0.973 | [35] 0.971 | [36] 0.973 | [37] 0.98 | [38] 0.971 | [39] 0.951 | [40] 0.977 | [41] 1.01 | [42] 0.871 | [43] 0.99 | [44] 0.966 | [45] 0.94 | [46] 0.977 | [47] 0.985 | [48] 0.976 | [49] 0.983 | [50] 0.985 | [51] 0.983 | [52] 0.968 | [53] 0.979 | [54] 0.978 | [55] 0.907 | [56] 0.968 | [57] 0.941 | [58] 0.971 | [59] 1.03 | [60] 0.876 | [61] 0.99 | [62] 0.967 | [63] 0.986 | [64] 0.958 | [65] 0.986 | [66] 0.968 | [67] 0.982 | [68] 0.985 | [69] 0.993 | [70] 0.994 | [71] 0.98

CC(=O)ON=C1c2cc([N+](=O)[O-])ccc2-c2ccc([N+](=O)[O-])cc21
inactive: [1] 0.948 | [2] 0.942 | [3] 0.949 | [4] 0.939 | [5] 0.955 | [6] 0.954 | [7] 0.933 | [8] 0.963 | [9] 0.937 | [10] 0.971 | [11] 0.85 | [12] 0.953 | [13] 0.942 | [14] 0.983 | [15] 0.729 | [16] 0.793 | [17] 0.867 | [18] 0.966 | [19] 0.948 | [20] 0.935 | [21] 0.933 | [22] 0.963 | [23] 0.702 | [24] 0.793 | [27] 0.825 | [28] 0.796 | [29] 0.858 | [30] 0.93 | [31] 0.778 | [32] 0.917 | [33] 0.835 | [34] 0.939 | [35] 0.682 | [36] 0.76 | [37] 0.892 | [38] 0.864 | [39] 0.761 | [40] 0.945 | [41] 0.843 | [43] 0.879 | [44] 0.776 | [45] 0.852 | [46] 0.942 | [47] 0.865 | [48] 0.936 | [49] 0.953 | [50] 0.836 | [51] 0.952 | [52] 0.745 | [53] 0.93 | [54] 0.939 | [55] 0.691 | [56] 0.95 | [57] 0.866 | [58] 0.751 | [59] 0.817 | [60] 0.848 | [61] 0.942 | [62] 0.701 | [63] 0.724 | [64] 0.749 | [65] 0.948 | [66] 0.891 | [67] 0.947 | [68] 0.964 | [69] 0.957 | [70] 0.944 | [71] 0.943
active: [25] 0.426 | [26] 0.788 | [42] 0.789
